# Experimental data published in paper PMC7862700, “An all-to-all approach to the identification of sequence-specific readers for epigenetic DNA modifications on cytosine”.
# Tests used:
# Experiment in all cases: DAPPL (digital affinity profiling via proximity ligation, sequencing); 10 mM Tris-HCl pH 7.5, 50 mM NaCl, 1 mM DTT, 4% glycerol, room temperature, 30 min; GST-TFs on glutathione beads, 16-mer random dsDNA library, 0.1% formaldehyde crosslink after washing; high values mean tight binding
# FEV = target: T1, FEV (Homo sapiens, UniProt Q99581 1-238); details: protein: recombinant; tags: N-terminal GST; dsDNA, one strand shown
# T1 sequence: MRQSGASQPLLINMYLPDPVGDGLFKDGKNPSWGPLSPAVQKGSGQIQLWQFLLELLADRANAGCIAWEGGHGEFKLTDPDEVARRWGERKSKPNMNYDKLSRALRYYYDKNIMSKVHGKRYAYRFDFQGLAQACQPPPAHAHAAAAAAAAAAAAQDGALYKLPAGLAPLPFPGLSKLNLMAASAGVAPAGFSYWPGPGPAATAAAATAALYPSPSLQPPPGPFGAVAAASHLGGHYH
# Method in brief: (§1)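 Yeast served to express human transcription factors as GST fusions, which were then captured on glutathione beads and labelled with DNA barcodes. Pooled with a tag-only sample, they were incubated with 200 nmole of a 16-mer random double-stranded DNA library for 30 min at room temperature in Tris/NaCl/DTT/glycerol buffer, washed, crosslinked with 0.1% formaldehyde, ligated by proximity, amplified by PCR and sequenced. Dividing each hexamer's read frequency for a factor by its frequency for the tag-only sample gives the binding signal.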
# ETV5 = ETV5 (Homo sapiens, UniProt P41161 1-510); details: protein: recombinant; tags: N-terminal GST; dsDNA, one strand shown
# Method in brief: as §1
# HSF1 = HSF1 (Homo sapiens, UniProt Q00613 1-529); details: protein: recombinant; tags: N-terminal GST; chain copies: 3; dsDNA, one strand shown
# Method in brief: as §1
# SPIC = target: T2, SPIC (Homo sapiens, UniProt Q8N5J4 1-248); details: protein: recombinant; tags: N-terminal GST; dsDNA, one strand shown
# T2 sequence: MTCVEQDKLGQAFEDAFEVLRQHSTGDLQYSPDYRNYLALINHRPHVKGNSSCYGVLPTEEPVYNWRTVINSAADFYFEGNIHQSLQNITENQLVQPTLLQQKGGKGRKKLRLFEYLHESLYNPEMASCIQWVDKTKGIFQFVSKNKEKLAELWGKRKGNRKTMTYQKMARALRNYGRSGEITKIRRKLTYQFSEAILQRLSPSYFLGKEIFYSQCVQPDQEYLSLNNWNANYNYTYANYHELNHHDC
# Method in brief: as §1
# ELF4 = ELF4 (Homo sapiens, UniProt Q99607 1-663); details: protein: recombinant; tags: N-terminal GST; dsDNA, one strand shown
# Method in brief: as §1
# ELK4 = target: T3, ELK4 (Homo sapiens, UniProt P28324-2 1-405); details: protein: recombinant; tags: N-terminal GST; dsDNA, one strand shown
# T3 sequence: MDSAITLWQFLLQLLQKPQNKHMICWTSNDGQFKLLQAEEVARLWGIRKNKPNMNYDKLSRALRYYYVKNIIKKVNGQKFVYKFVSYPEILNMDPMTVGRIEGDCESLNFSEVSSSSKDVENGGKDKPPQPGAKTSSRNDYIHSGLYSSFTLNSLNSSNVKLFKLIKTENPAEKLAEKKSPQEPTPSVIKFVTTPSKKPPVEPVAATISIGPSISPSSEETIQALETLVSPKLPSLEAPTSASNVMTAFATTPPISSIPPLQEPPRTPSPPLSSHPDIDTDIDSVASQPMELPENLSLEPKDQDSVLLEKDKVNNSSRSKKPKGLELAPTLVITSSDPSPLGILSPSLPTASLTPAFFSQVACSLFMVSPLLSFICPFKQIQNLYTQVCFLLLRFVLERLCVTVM
# Method in brief: as §1
# ETV2 = target: T4, ETV2 (Homo sapiens, UniProt O00321 1-342); details: protein: recombinant; tags: N-terminal GST; dsDNA, one strand shown
# T4 sequence: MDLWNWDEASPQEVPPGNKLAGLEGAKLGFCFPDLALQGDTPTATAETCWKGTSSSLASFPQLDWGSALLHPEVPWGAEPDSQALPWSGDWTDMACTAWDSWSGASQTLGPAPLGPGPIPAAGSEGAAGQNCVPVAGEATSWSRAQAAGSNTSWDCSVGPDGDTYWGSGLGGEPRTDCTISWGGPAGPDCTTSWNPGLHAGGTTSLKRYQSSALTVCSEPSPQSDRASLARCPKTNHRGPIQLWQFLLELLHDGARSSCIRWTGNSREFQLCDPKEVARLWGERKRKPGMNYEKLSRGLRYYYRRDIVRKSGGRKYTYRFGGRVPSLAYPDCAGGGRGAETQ
# Method in brief: as §1
# ELF3 = target: T5, ELF3 (Homo sapiens, UniProt P78545 1-371); details: protein: recombinant; tags: N-terminal GST; dsDNA, one strand shown
# T5 sequence: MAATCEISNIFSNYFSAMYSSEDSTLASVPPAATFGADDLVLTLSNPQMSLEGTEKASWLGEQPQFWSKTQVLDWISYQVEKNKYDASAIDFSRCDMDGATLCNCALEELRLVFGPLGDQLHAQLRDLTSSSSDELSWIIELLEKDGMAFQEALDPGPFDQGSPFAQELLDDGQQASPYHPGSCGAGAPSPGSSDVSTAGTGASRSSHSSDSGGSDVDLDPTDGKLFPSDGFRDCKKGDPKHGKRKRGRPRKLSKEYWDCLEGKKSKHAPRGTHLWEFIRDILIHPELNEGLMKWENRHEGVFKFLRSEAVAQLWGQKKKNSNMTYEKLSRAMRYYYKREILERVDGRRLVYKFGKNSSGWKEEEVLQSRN
# Method in brief: as §1
# CRX = CRX (Homo sapiens, UniProt O43186 1-299); details: protein: recombinant; tags: N-terminal GST; dsDNA, one strand shown
# Method in brief: as §1
# ETV1 = ETV1 (Homo sapiens, UniProt P50549 1-477); details: protein: recombinant; tags: N-terminal GST; dsDNA, one strand shown
# Method in brief: as §1
# ERF = target: T6, ERF (Homo sapiens, UniProt P50548 1-548); details: protein: recombinant; tags: N-terminal GST; dsDNA, one strand shown
# T6 sequence: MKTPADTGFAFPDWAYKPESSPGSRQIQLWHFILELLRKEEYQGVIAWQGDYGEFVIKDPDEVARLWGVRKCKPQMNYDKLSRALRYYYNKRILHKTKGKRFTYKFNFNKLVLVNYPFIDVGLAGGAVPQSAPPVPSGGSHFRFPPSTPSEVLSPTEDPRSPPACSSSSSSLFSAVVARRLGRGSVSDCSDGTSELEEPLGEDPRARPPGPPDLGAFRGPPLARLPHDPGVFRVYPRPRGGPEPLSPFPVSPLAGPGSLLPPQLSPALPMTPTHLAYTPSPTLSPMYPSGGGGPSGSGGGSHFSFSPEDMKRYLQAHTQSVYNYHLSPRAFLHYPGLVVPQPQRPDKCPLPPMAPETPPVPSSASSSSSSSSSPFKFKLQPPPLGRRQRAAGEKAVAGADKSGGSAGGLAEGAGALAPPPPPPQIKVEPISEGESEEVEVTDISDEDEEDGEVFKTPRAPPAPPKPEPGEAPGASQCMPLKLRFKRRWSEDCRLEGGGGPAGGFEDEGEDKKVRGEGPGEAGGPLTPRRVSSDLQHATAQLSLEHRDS
# Method in brief: as §1
# ETV3L = target: T7, ETV3L (Homo sapiens, UniProt Q6ZN32 1-361); details: protein: recombinant; tags: N-terminal GST; dsDNA, one strand shown
# T7 sequence: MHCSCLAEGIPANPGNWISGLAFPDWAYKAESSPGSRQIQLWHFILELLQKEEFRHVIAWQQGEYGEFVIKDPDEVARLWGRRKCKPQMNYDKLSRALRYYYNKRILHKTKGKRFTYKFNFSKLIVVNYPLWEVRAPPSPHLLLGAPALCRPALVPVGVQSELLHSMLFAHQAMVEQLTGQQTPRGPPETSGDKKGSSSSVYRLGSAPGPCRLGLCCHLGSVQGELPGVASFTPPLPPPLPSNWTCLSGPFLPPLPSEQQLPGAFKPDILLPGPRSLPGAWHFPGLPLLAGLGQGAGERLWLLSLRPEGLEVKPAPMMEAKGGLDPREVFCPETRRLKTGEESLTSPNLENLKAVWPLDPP
# Method in brief: as §1
# ETS2 = target: T8, ETS2 (Homo sapiens, UniProt P15036 1-469); details: protein: recombinant; tags: N-terminal GST; dsDNA, one strand shown
# T8 sequence: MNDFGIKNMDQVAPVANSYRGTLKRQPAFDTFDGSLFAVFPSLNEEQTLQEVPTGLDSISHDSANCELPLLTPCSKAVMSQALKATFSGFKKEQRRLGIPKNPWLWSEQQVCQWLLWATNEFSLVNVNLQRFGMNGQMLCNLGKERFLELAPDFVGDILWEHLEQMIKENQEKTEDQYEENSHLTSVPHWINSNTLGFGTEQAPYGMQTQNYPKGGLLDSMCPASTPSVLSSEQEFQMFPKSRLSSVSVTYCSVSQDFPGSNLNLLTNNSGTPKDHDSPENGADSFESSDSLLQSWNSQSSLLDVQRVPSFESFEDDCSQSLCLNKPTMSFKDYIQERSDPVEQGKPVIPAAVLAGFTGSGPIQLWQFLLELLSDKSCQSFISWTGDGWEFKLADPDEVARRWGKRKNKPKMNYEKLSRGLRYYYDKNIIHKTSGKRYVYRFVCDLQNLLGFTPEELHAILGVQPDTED
# Method in brief: as §1
# SPDEF = target: T9, SPDEF (Homo sapiens, UniProt O95238 1-335); details: protein: recombinant; tags: N-terminal GST; dsDNA, one strand shown
# T9 sequence: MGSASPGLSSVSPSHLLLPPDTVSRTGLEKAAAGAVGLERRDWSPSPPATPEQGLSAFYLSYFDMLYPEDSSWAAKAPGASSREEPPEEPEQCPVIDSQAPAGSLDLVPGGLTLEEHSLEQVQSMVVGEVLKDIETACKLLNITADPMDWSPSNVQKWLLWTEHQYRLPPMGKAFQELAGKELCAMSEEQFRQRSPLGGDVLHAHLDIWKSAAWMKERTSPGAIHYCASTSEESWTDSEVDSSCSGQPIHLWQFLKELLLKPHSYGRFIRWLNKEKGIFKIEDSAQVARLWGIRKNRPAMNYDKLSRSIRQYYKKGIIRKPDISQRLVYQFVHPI
# Method in brief: as §1
# ETV7 = target: T10, ETV7 (Homo sapiens, UniProt Q9Y603 1-341); details: protein: recombinant; tags: N-terminal GST; dsDNA, one strand shown
# T10 sequence: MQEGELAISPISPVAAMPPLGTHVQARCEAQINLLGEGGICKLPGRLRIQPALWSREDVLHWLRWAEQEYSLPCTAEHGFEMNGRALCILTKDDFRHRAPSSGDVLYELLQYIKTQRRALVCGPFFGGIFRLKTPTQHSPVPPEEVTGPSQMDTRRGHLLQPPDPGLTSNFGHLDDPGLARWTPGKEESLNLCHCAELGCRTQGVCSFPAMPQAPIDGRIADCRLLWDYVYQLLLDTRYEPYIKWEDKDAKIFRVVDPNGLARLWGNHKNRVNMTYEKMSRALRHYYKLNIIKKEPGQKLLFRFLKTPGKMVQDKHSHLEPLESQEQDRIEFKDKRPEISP
# Method in brief: as §1
# ELF5 = target: T11, ELF5 (Homo sapiens, UniProt Q9UKW6-2 1-255); details: protein: recombinant; tags: N-terminal GST; dsDNA, one strand shown
# T11 sequence: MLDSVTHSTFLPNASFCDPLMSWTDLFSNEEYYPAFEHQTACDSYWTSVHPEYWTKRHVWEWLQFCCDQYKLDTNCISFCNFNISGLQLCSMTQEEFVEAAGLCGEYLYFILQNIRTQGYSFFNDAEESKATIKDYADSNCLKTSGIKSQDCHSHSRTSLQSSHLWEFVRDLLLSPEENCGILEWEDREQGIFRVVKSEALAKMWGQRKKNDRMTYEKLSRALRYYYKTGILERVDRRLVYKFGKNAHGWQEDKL
# Method in brief: as §1
# ETV3 = target: T12, ETV3 (Homo sapiens, UniProt P41162-2 1-143); details: protein: recombinant; tags: N-terminal GST; dsDNA, one strand shown
# T12 sequence: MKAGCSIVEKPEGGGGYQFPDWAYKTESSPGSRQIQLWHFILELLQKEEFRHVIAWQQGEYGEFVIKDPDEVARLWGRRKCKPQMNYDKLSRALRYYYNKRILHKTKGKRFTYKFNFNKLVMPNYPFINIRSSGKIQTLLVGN
# Method in brief: as §1
# ETV6 = ETV6 (Homo sapiens, UniProt P41212 1-452); details: protein: recombinant; tags: N-terminal GST; dsDNA, one strand shown
# Method in brief: as §1
# ETV5, sequence (P41161 whole entry): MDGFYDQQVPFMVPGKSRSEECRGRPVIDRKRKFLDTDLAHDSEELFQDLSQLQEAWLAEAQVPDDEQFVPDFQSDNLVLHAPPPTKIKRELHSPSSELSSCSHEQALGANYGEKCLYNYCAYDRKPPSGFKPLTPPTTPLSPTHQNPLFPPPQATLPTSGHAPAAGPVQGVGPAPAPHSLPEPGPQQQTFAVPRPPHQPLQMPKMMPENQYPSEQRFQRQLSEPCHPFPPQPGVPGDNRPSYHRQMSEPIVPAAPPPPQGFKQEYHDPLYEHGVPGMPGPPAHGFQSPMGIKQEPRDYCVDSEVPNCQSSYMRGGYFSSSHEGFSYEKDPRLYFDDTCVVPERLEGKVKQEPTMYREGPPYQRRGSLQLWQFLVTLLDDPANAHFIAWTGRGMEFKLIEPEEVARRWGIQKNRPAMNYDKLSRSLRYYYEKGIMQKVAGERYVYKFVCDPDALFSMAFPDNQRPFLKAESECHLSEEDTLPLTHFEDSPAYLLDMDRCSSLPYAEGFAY
# ETV6, sequence (P41212 whole entry): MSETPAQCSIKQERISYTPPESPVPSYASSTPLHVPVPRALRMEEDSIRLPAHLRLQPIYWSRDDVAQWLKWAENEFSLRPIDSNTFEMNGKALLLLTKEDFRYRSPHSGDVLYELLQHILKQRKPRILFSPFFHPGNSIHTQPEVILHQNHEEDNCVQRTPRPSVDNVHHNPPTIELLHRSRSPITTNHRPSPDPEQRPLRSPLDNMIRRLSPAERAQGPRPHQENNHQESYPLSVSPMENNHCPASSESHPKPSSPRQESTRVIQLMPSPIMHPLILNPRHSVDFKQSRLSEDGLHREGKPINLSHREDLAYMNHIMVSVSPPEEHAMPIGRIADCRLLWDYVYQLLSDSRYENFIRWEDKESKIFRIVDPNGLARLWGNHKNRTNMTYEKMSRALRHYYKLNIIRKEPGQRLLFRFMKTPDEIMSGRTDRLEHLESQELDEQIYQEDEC
# ETV1, sequence (P50549 whole entry): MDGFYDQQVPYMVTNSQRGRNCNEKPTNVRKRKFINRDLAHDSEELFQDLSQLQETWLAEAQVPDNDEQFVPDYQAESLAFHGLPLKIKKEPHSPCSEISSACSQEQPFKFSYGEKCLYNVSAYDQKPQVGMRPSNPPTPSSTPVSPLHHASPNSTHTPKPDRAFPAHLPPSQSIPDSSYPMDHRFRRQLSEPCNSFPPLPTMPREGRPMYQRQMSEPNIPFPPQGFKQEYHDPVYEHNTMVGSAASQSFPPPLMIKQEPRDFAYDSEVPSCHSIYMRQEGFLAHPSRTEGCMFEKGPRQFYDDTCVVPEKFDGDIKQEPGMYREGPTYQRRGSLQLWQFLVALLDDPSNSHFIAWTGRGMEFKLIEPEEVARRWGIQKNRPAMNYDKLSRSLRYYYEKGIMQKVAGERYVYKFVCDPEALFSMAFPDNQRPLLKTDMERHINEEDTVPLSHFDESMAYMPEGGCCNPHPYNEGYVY
# CRX, sequence (O43186 whole entry): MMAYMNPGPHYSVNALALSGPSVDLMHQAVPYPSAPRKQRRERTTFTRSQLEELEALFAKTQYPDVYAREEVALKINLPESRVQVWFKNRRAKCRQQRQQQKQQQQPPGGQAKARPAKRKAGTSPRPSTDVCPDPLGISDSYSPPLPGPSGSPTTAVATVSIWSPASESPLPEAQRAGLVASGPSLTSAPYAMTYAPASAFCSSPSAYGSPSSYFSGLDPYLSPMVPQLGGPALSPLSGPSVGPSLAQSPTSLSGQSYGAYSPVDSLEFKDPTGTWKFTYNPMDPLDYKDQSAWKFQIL
# ELF4, sequence (Q99607 whole entry): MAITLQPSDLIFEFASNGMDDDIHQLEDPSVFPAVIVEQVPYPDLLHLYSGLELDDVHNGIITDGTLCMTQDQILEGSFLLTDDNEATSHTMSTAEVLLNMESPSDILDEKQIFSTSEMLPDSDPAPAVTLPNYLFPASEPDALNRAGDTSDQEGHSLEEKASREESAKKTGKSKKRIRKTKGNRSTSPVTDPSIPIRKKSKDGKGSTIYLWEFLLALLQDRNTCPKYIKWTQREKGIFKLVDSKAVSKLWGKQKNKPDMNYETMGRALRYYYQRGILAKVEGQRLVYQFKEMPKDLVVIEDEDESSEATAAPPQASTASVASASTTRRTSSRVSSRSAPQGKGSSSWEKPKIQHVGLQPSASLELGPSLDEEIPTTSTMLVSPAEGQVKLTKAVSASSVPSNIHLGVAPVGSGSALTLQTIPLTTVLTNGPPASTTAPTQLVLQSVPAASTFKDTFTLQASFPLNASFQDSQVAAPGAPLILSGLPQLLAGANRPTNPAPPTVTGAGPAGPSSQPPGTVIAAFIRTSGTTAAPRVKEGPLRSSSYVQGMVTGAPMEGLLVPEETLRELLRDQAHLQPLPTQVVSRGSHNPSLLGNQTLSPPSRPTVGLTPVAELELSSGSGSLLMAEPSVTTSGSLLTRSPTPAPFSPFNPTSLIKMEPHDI
# HSF1, sequence (Q00613 whole entry): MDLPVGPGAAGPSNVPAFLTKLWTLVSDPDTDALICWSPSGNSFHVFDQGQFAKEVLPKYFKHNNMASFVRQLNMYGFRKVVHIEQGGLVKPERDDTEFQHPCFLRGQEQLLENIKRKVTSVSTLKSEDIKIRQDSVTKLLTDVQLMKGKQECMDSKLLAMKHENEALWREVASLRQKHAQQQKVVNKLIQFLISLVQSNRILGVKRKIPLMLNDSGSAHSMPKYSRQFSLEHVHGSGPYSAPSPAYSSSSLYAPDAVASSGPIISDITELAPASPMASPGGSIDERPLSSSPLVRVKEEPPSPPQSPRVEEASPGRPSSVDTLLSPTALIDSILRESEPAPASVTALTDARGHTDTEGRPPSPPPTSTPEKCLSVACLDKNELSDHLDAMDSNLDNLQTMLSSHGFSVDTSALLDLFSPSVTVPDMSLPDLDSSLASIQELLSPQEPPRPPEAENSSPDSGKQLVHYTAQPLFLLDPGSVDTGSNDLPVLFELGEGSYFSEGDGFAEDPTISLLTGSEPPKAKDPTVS
sequence,measurement,setting,value
TCCTCC,binding signal,FEV,"1.55 fold enrichment (6-mer frequency, TF over GST control)"
same,binding signal,ETV5,"1.59 fold enrichment (6-mer frequency, TF over GST control)"
same,binding signal,HSF1,"1.27 fold enrichment (6-mer frequency, TF over GST control)"
same,binding signal,SPIC,"1.57 fold enrichment (6-mer frequency, TF over GST control)"
same,binding signal,ELF4,"1.62 fold enrichment (6-mer frequency, TF over GST control)"
same,binding signal,ELK4,"1.48 fold enrichment (6-mer frequency, TF over GST control)"
same,binding signal,ETV2,"1.86 fold enrichment (6-mer frequency, TF over GST control)"
same,binding signal,ELF3,"1.22 fold enrichment (6-mer frequency, TF over GST control)"
same,binding signal,CRX,"1.4 fold enrichment (6-mer frequency, TF over GST control)"
same,binding signal,ETV1,"1.53 fold enrichment (6-mer frequency, TF over GST control)"
same,binding signal,ERF,"1.46 fold enrichment (6-mer frequency, TF over GST control)"
same,binding signal,ETV3L,"1.55 fold enrichment (6-mer frequency, TF over GST control)"
same,binding signal,ETS2,"1.51 fold enrichment (6-mer frequency, TF over GST control)"
same,binding signal,SPDEF,"1.61 fold enrichment (6-mer frequency, TF over GST control)"
same,binding signal,ETV7,"1.44 fold enrichment (6-mer frequency, TF over GST control)"
same,binding signal,ELF5,"2.04 fold enrichment (6-mer frequency, TF over GST control)"
same,binding signal,ETV3,"1.55 fold enrichment (6-mer frequency, TF over GST control)"
same,binding signal,ETV6,"1.51 fold enrichment (6-mer frequency, TF over GST control)"
